Measured values as given in PubChem BioAssay (NCATS).
Inconclusive results are not listed. The source made the active and inactive calls. Unless noted, the call rests on the fitted dose curve; in most records, active means well fitted curve in the direction sought with a large enough effect; inconclusive means small, poorly fitted or top-dose-only effect, or another doubt; inactive means no such curve, though single readings can be large; an effect the other way counts as inactive or inconclusive.

Assays:
[1] = qHTS assay for environmental chemicals that activate the Aryl hydrocarbon Receptor (AhR) signaling pathway (AID 651777); settings: 1A2-DRE human hepatoma cells, luciferase, 24 h; active compounds read high; further: % of control where 0% means no effect; nearly all actives have a fitted effect of over 15% in size
Method in brief: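 Human hepatoma 1A2-DRE cells, stably carrying a dioxin response element and CYP1A2 promoter driving luciferase, were exposed to compounds for 24 hr at 37 C and 5% CO2. Luciferase signal was then read after 30 min One-Glo at room temperature.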

[2] = target: Peroxisome proliferator-activated receptor alpha (Homo sapiens) (UniProt Q07869); test: qHTS assay for small molecule agonists of the peroxisome proliferator-activated receptor alpha (PPARalpha) signaling pathway (AID 651778); settings: PathHunter PPARalpha complementation, chemiluminescence, 6 h; max response: active compounds read high; further: % of control where 0% means no effect
Peroxisome proliferator-activated receptor alpha (Homo sapiens), sequence (Q07869 whole entry, looked up): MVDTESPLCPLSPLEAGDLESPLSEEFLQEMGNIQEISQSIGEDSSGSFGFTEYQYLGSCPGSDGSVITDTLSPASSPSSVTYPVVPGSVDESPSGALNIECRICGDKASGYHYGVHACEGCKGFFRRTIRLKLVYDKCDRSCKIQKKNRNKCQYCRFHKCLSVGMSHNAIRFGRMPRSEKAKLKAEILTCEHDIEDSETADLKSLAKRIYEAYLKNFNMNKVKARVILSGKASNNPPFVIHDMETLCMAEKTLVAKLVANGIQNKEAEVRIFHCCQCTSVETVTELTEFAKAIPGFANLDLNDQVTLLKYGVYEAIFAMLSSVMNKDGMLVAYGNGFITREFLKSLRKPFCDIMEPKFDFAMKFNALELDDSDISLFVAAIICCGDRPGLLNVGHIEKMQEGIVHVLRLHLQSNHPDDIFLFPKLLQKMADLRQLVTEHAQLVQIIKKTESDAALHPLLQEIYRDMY
Method in brief: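 Chemiluminescence from complemented enzyme reported PPARalpha activation in cells after 6 hr of compound treatment at 37 C. The detection reagent was incubated for 60 min at room temperature, and compounds were scored as agonists.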

[3] = qHTS for compounds that reverse cellular toxicity of Amyloid beta (A-beta) peptide in yeast: LOPAC Validation Assay (AID 720559);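 further: plate controls were DMSO for no effect and equimolar ferric chloride plus clioquinol rescue for full effect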
Method in brief: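 Yeast cells expressing toxic A-beta were combined with pinned compounds in growth medium and incubated 48 hr at 30 C. Growth was read as absorbance at 600 nm and normalized to DMSO and to an equimolar FeCl3/clioquinol positive control.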

[4] = qHTS for Activators of Parkin Expression: LOPAC Validation Assay (NLuc Reporter) (AID 720572)
Method in brief: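 Compound effects on Parkin promoter activity were measured as NanoLuc luminescence after 24 h at 37 C. The neuronal reporter line also carried FLuc, which was read first. LOPAC compounds were tested at 7 concentrations, with normalization to DMSO (0%) and positive control (100%).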

[5] = qHTS for Activators of Parkin Expression: LOPAC Validation Assay (FLuc Reporter) (AID 720573)
Method in brief: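 Neuronal cell line stably carrying FLuc/NLuc coincidence reporter under Parkin promoter; cells plated 24 h, then compounds added in 7-point dose response for 24 h at 37 C. FLuc luminescence read; normalized to DMSO and positive control (100%).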

[6] = qHTS assay for small molecule agonists of the antioxidant response element (ARE) signaling pathway measured by Nrf2-dependant transcriptional activity (AID 720636; active means well fitted curve in the direction sought with a large enough effect in the repeat runs; an effect the other way counts as inactive or inconclusive; further: % of control where 0% means no effect)
Method in brief: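 ARE-luc HepG2 cells carrying an Nrf2-responsive luciferase reporter were plated in medium with 1% dialyzed FBS, left 6 hr at 37 C to attach, then exposed to compound for 16 hr. Luciferase luminescence was read after ONE-Glo addition.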

[7] = target: T1, Hexokinase-4 (Homo sapiens) + Glucokinase regulatory protein (Homo sapiens) (UniProt P35557+Q14397); test: qHTS assay for inhibitors of recombinant human GCK-GKRP interaction: Diaphorase-coupled assay (AID 743205)
T1 sequence (P35557 whole entry, looked up): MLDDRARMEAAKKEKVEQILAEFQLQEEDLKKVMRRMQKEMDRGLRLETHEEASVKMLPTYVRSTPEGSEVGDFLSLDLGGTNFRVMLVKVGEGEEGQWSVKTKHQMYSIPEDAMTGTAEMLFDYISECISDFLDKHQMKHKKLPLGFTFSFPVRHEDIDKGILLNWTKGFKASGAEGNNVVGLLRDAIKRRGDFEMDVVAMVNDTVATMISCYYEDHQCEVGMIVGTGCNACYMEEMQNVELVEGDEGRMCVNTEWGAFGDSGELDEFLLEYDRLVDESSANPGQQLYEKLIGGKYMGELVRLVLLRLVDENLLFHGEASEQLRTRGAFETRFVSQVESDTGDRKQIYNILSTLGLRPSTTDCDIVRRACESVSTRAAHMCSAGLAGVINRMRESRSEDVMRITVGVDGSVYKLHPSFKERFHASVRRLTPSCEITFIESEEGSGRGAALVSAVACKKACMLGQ
T1 sequence (Q14397 whole entry, looked up): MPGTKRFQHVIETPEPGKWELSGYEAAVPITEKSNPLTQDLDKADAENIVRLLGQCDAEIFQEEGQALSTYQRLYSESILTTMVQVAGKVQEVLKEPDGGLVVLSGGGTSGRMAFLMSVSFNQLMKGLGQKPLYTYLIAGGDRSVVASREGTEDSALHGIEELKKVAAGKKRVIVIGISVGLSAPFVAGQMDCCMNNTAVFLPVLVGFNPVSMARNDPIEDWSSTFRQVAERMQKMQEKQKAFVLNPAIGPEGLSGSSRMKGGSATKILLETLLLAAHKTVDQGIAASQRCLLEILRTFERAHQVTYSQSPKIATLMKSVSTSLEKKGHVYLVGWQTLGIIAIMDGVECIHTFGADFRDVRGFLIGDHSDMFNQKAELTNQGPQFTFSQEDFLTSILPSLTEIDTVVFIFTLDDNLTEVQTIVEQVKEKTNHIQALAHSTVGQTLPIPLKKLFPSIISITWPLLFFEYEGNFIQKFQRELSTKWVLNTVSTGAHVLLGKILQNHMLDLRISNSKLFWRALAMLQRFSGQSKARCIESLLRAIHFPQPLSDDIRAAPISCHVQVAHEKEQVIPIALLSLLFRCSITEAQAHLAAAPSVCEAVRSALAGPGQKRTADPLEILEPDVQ
Method in brief: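 GST-GCK (10 nM) with FLAG-GKRP (10 nM), 5 mM glucose and 0.4 mM ATP in pH 7.6 Hepes; compounds preincubated 20 min with substrate. G6PDH/diaphorase coupling converts resazurin to resorufin, read kinetically (ex 525/em 590 nm) for 30 min.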

[8] = target: T1, Hexokinase-4 (Homo sapiens) + Glucokinase regulatory protein (Homo sapiens); test: qHTS assay for inhibitors of recombinant human GCK-GKRP interaction: ADP-Glo assay (AID 743206);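 further: plate controls were DMSO plus enzyme for no effect and no enzyme for full effect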
Method in brief: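 Pin-transferred compounds meet a 15 nM GST-GCK/15 nM FLAG-GKRP/2 uM S6P mix (dispense concentrations). ATP is then added to 0.4 mM final with 5 mM glucose, and the reaction runs 60 min at room temperature. ADP is quantified luminescently.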

[9] = qHTS assay for small molecule agonists of the antioxidant response element (ARE) signaling pathway measured by Nrf2-dependant transcriptional activity - cell viability counter screen (AID 720653; active means well fitted curve in the direction sought with a large enough effect in the repeat runs; an effect the other way counts as inactive or inconclusive; further: on the % scale 0 is the no-effect control and ±100 the full control effect); settings: ARE-bla HepG2 viability, CellTiter-Glo ATP luminescence, 16 h; max response: active compounds read low
Method in brief: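 Cytotoxicity counter screen: intracellular ATP quantified by CellTiter-Glo luminescence in the same ARE-bla HepG2 plates, after 16 h compound exposure and a 2 h beta-lactamase substrate step.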

[10] = qHTS assay for small molecule disruptors of the mitochondrial membrane potential - 1 hr assay (AID 651754; calls by dose curve; further: nearly all actives have a fitted effect of over 35% in size; further: potency means the concentration at half of the fitted maximal effect)
Method in brief: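 In this qHTS format, a 1 hr compound treatment of HepG2 cells precedes Mito-MPS staining, and membrane potential is judged from aggregate (red) against monomer (green) fluorescence intensity.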

[11] = qHTS assay for small molecule disruptors of the mitochondrial membrane potential - 5 hr assay (AID 651755; calls by dose curve; further: nearly all actives have a fitted effect of over 40% in size; further: potency means the concentration at half of the fitted maximal effect)
Method in brief: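 Membrane-potential dye readout: red aggregate (540 ex/590 em) versus green monomer (490 ex/535 em) fluorescence after 30 min dye loading, following 5 hr compound exposure at 37C of overnight-plated HepG2 cells.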

[12] = target: Tumor necrosis factor (Homo sapiens) (UniProt P01375); test: qHTS assay to identify small molecules that stimulate Tumor Necrosis Factor-alpha (TNF-alpha) secretion (AID 651757; active means well fitted curve in the direction sought with a large enough effect in the signal ratio; the % refers to the signal ratio; further: 0% is about no effect)
Tumor necrosis factor (Homo sapiens), sequence (P01375 whole entry, looked up): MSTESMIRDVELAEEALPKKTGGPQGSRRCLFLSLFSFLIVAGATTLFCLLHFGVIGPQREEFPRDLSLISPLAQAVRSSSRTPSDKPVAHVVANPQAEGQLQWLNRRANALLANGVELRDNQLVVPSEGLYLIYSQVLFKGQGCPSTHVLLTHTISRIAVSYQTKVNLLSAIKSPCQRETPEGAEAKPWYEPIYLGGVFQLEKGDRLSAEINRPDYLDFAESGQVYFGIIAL
Method in brief: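 Using 3000 THP-1 cells per well, compounds and controls were applied for 17 hrs at 37 C. Detection followed with two labeled anti-TNF-alpha antibodies (cryptate donor, XL665 acceptor) for 3 hr at room temperature, measured by TR-FRET.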

[13] = target: Nuclear receptor ROR-gamma (Homo sapiens) (UniProt P51449); test: qHTS assay for small molecule antagonists of the retinoid-related orphan receptor gamma (ROR-gamma) signaling pathway (AID 651802);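 further: CHO cells with doxycycline-induced ROR-gamma expression; luciferase reporter luminescence driven by ROR response element; series mostly up to about 92 µM; on the % scale 0 is the no-effect control and ±100 the full control effect; nearly all actives have a fitted effect of over 60% in size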
Nuclear receptor ROR-gamma (Homo sapiens), sequence (P51449 whole entry, looked up): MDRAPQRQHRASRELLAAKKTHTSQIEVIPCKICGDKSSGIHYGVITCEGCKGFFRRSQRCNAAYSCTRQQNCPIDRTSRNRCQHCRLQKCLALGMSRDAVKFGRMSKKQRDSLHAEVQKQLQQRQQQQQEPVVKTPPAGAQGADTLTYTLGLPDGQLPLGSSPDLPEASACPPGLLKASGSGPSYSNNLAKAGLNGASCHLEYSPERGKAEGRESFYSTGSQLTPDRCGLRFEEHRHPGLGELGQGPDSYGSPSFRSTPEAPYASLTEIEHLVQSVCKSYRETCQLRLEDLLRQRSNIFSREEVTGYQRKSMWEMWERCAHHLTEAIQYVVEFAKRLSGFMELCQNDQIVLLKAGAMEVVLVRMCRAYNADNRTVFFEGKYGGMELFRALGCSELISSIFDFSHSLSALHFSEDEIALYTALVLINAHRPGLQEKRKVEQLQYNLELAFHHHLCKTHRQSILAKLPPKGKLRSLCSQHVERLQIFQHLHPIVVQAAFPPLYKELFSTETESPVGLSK
Method in brief: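 Doxycycline-induced reporter activity in engineered CHO cells (TET-inducible ROR, RORE-LUC) was measured by luminescence after 16hr compound exposure at 37C.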

[14] = qHTS assay for small molecule antagonists of the retinoid-related orphan receptor gamma (ROR-gamma) signaling pathway - cell viability counter screen (AID 720652; active means well fitted curve in the direction sought with a large enough effect in the repeat runs; an effect the other way counts as inactive or inconclusive;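 further: CHO reporter cells with doxycycline-induced ROR-gamma expression; series mostly up to about 92 µM; compound exposure lasted 16 hr before ATP read; on the % scale 0 is the no-effect control and ±100 the full control effect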)
Method in brief: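 ATP-based viability readout in the ROR-gamma reporter CHO cells after 16 hr compound exposure under doxycycline induction.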

[15] = target: Arylsulfatase A (Homo sapiens) (UniProt P15289); test: qHTS screen for enhancers of Arylsulfatase A (ASA1): LOPAC Validation Assay (AID 720538); settings: outcome: dose series up to 57.5 µM
Arylsulfatase A (Homo sapiens), sequence (P15289 whole entry, looked up): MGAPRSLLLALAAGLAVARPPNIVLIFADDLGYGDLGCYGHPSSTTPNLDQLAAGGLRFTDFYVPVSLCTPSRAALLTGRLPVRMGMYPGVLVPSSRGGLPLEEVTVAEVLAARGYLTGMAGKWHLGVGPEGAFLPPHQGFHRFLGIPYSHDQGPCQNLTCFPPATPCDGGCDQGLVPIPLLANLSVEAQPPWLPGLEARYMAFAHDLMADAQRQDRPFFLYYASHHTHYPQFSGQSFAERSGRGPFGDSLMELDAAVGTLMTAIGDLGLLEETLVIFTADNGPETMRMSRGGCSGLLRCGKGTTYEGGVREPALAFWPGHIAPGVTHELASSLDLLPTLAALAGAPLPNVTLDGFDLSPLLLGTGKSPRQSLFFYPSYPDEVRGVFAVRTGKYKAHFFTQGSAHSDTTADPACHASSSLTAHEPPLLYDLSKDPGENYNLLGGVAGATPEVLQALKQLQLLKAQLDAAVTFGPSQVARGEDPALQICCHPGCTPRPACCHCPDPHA
Method in brief: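 SV40-transformed skin fibroblasts from an MLD patient (ASA-I179S) were treated with compounds for 48h at 37 degree C, then lysed with 0.5mM pNCS final substrate for 14h at room temperature; NaOH stop, fluorescence read (Ex=525 nm; Em=598 nm).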

[16] = target: Tyrosine-protein kinase Yes (Homo sapiens) (UniProt P07947); test: qHTS for small molecule inhibitors of Yes1 kinase: Primary Screen (AID 686947);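 further: plate controls were DMSO with enzyme for no effect and no-enzyme DMSO wells for full effect; nearly all actives have a fitted effect of over 60% in size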
Tyrosine-protein kinase Yes (Homo sapiens), sequence (P07947 whole entry, looked up): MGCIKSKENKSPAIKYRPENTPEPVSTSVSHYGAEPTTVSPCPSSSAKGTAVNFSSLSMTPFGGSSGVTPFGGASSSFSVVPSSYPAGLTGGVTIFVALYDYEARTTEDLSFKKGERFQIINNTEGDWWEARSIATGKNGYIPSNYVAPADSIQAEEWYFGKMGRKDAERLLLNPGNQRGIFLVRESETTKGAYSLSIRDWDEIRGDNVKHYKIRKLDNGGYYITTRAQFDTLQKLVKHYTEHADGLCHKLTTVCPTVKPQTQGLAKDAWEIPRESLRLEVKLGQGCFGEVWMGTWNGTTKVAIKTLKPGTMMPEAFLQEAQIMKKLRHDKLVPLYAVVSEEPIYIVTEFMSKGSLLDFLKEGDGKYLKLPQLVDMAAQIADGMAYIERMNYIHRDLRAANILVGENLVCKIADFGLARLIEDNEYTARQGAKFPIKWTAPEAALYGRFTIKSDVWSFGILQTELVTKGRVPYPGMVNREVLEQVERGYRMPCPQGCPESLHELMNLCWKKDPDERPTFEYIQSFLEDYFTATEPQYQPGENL
Method in brief: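 In this qHTS format, inhibition is expressed relative to DMSO controls with enzyme (maximum) and without enzyme (minimum). The 60 min room-temperature reaction uses 0.1 mM ATP, with ADP detected by luminescence.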

[17] = qHTS for small molecule inhibitors of Yes1 kinase: Counter Assay (AID 686950);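 further: no kinase present so only ADP-Glo detection of a fixed ADP amount is tested; luminescence from ADP-Glo reporting ADP in a fixed ATP and ADP mixture; series mostly up to about 77 µM; 0% = DMSO wells with ATP plus ADP and -100% = ATP-only wells without ADP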
Method in brief: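 ADP-Glo luminescence read after a 60 min room-temperature incubation of compound with an ATP/ADP mix (0.08 mM/0.02 mM) and no kinase, following a 20 min compound preincubation. Signal scaled between ATP+ADP (max) and 0.1 mM ATP-only (min) wells; Tris pH 7.5, Mg2+, DTT.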

Nc1nc(N)c2nc(CNc3ccc(C(=O)NC(CCC(=O)O)C(=O)O)cc3)cnc2n1 (stereo not given)
inactive: activation [1] -4.32% | max response [2] -1.16% | outcome [3] | outcome [4] | outcome [5] | outcome [6] | outcome [7] | outcome [8]

S=P(N1CC1)(N1CC1)N1CC1
inactive: activation [1] 0.0951% | max response [2] -1.18% | outcome [6] | max response [9] -3.97%

C[C@]12C=CC(=O)C=C1CC[C@@H]1[C@@H]2C(=O)C[C@@]2(C)[C@H]1CC[C@]2(O)C(=O)CO
inactive: Potency [10] | Potency [11] | outcome [12] | activation [1] -0.111% | max response [2] -2.07% | Potency [13] | outcome [6] | Potency [14] | max response [9] 1.48%

COc1ccc2cc3[n+](cc2c1OC)CCc1cc2c(cc1-3)OCO2
active: Potency [10] 21.1 µM | Potency [11] 9.44 µM
inactive: max response [2] -3.31% | Potency [13] | outcome [6] | Potency [14] | max response [9] -27.8%

OCc1ccc(-c2nn(Cc3ccccc3)c3ccccc23)o1
inactive: outcome [15] | outcome [3] | outcome [4] | outcome [5] | outcome [7] | outcome [8]

CC(C)C[C@H](NC(=O)[C@H](CCc1ccccc1)NC(=O)CN1CCOCC1)C(=O)N[C@@H](Cc1ccccc1)C(=O)N[C@@H](CC(C)C)C(=O)[C@@]1(C)CO1
inactive: outcome [16] | outcome [17]

CCN1CCCC1CNC(=O)c1cc(S(N)(=O)=O)ccc1OC (stereo not given)
inactive: outcome [15] | outcome [3] | outcome [4] | outcome [5] | outcome [7] | outcome [8]

COc1cc2c(Nc3ccc(Br)cc3F)ncnc2cc1OCC1CCN(C)CC1
inactive: outcome [17]

CC1CC2C3CCC4=CC(=O)C=C[C@]4(C)[C@@]3(F)[C@@H](O)C[C@]2(C)[C@@]1(O)C(=O)CO (stereo not given in full)
inactive: outcome [15] | outcome [3] | outcome [4] | outcome [5] | outcome [7] | outcome [8]

COc1cc([C@@H]2c3cc4c(cc3[C@H](O)[C@H]3COC(=O)[C@H]23)OCO4)cc(OC)c1OC
inactive: outcome [16] | outcome [17]

Cc1ccc(S(=O)(=O)N[C@@H](Cc2ccccc2)C(=O)CCl)cc1
inactive: outcome [15] | outcome [3] | outcome [4] | outcome [5] | outcome [7] | outcome [8]

NC1(c2ccc(-c3nc4ccn5c(=O)[nH]nc5c4cc3-c3ccccc3)cc2)CCC1
inactive: outcome [17]

Cc1nnc(C(=O)NC(C)(C)c2nc(C(=O)NCc3ccc(F)cc3)c(O)c(=O)n2C)o1
inactive: outcome [16] | outcome [17]

CC1=C(C(=O)O)N2C(=O)[C@@H](NC(=O)C(N)c3ccccc3)[C@H]2SC1 (stereo not given in full)
inactive: outcome [15] | outcome [3] | outcome [4] | outcome [5] | outcome [7] | outcome [8]

NC(=O)c1ccc2[nH]ccc2c1
inactive: outcome [3] | outcome [4] | outcome [5] | outcome [7] | outcome [8]

CNC(=O)c1cc(Oc2ccc(NC(=O)Nc3ccc(Cl)c(C(F)(F)F)c3)cc2)ccn1
inactive: outcome [17]

CCN(CC)CCn1c(=O)c(Cc2ccc(OC)cc2)nc2ccccc21
inactive: outcome [16] | outcome [17] | outcome [15] | outcome [3] | outcome [4] | outcome [5] | outcome [7] | outcome [8]

CC(=O)CC(c1ccccc1)c1c(O)c2ccccc2oc1=O (stereo not given)
inactive: max response [2] -0.925% | outcome [6] | max response [9] 12%

NC(=O)c1cccc(N)c1
inactive: outcome [15] | outcome [3] | outcome [4] | outcome [5] | outcome [7] | outcome [8]

O=C(O)C1CCCN(CCC=C(c2ccccc2)c2ccccc2)C1 (stereo not given)
inactive: outcome [3] | outcome [4] | outcome [5] | outcome [7] | outcome [8]

CC(C)NCC(O)c1ccc(NS(C)(=O)=O)cc1 (stereo not given)
inactive: outcome [15] | outcome [3] | outcome [4] | outcome [5] | outcome [7] | outcome [8]

COc1cc2nc(N3CCCN(C)CC3)nc(NC3CCN(Cc4ccccc4)CC3)c2cc1OC
inactive: outcome [16] | outcome [17] | outcome [15] | outcome [3] | outcome [4] | outcome [5] | outcome [7] | outcome [8]

Cc1c(-c2ccc(O)cc2)n(Cc2ccc(OCCN3CCCCCC3)cc2)c2ccc(O)cc12
inactive: outcome [16] | outcome [17]

CCN(CC)CC#CCOC(=O)C(O)(c1ccccc1)C1CCCCC1 (stereo not given)
inactive: outcome [15] | outcome [3] | outcome [4] | outcome [5] | outcome [7] | outcome [8]

COc1cc2ncnc(Nc3cccc(Cl)c3)c2cc1OC
inactive: outcome [15] | outcome [3] | outcome [4] | outcome [5] | outcome [7] | outcome [8]

CCCCS(=N)(=O)CCC(N)C(=O)O (stereo not given)
inactive: outcome [15] | outcome [3] | outcome [4] | outcome [5] | outcome [7] | outcome [8]

O=S(=O)(c1cccc2cnccc12)N1CCCNCC1
inactive: outcome [16] | outcome [17]
